Measured values published in the supplement of paper PMC9262897, “Low-cost anti-mycobacterial drug discovery using engineered E. coli” (Nature Communications, 2022).
Counter-ions that a name gives are not always drawn. ± gives the standard deviation of the averaged measurements.

System: E. coli TESEC Alr+ wild-type control
Test: growth (OD600 after 10 h); higher = more growth (less inhibition)
Conditions: compound 0.1 mM; raw OD600 reference: median of DMSO wells 0.49, cell-free background 0.052
Method: (§1)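 TESEC Mtb Alr E. coli (ΔaraC ΔtolC ΔentC Δalr ΔdadX, arabinose-inducible Mtb Alr) or the Alr+ wild-type control strain, grown in defined M9-fructose medium without D-alanine in 96-well plates with Prestwick library compounds at 0.1 mM and 1% DMSO. Low Alr induction is 0.1 µM arabinose and high induction is 10 mM arabinose.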

Q: How did the growth turn out when `CC[C@@]1([C@@H]2O[C@@H]([C@H]3O[C@@](O)(CO)[C@H](C)C[C@@H]3C)C[C@@H]2C)CC[C@H]([C@]2(C)CC[C@]3(C[C@H](O)[C@@H](C)[C@@H]([C@@H](C)[C@@H](OC)[C@H](C)C(=O)O)O3)O2)O1` [Monensin sodium salt] was run?
A: 0.408 ± 0.05

Q: How did the growth turn out when `CN1C[C@H](C(=O)N[C@]2(C)O[C@@]3(O)[C@@H]4CCCN4C(=O)[C@H](Cc4ccccc4)N3C2=O)C[C@@H]2c3cccc4[nH]cc(c34)C[C@H]21` [Dihydroergotamine tartrate] was run?
A: 0.1077 ± 0.001

Q: How did the growth turn out when `CN1[C@@H]2C[C@@H](OC(=O)[C@H](CO)c3ccccc3)C[C@H]1[C@@H]1O[C@@H]12` [Scopolamine hydrochloride] was run?
A: 0.469 ± 0.026

Q: `CN(C)C(=O)Oc1ccc[n+](C)c1` [Pyridostigmine iodide] was tested. Which growth did it give?
A: 0.436 ± 0.011

Q: With `CC[N+]1(C)CCCC(OC(=O)C(O)(c2ccccc2)c2ccccc2)C1` (configuration not stated) [Pipenzolate bromide] as the molecule, how does the growth read?
A: 0.424 ± 0.016

Q: `CCNCC(O)c1cccc(O)c1` (configuration not stated) [Etilefrine hydrochloride] was tested. Which growth did it give?
A: 0.446 ± 0.011

Q: With `C=CCN1CC[C@]23c4c5ccc(O)c4O[C@H]2C(=O)CC[C@@]3(O)[C@H]1C5` [Naloxone hydrochloride] as the molecule, how does the growth read?
A: 0.479 ± 0.016

Q: How did the growth turn out when `C[C@@H]1O[C@@H](O[C@@H]2C=C3CC[C@@H]4[C@H](CC[C@]5(C)[C@@H](c6ccc(=O)oc6)CC[C@]45O)[C@@]3(C)CC2)[C@H](O)[C@H](O)[C@H]1O` [Proscillaridin A] was run?
A: 0.626 ± 0.018

Q: How did the growth turn out when `C[C@]12CC[C@H](O)C[C@H]1CC[C@@H]1[C@@H]2C[C@@H](O)[C@]2(C)[C@@H](C3=CC(=O)OC3)CC[C@]12O` [Digoxigenin] was run?
A: 0.491 ± 0.031

Q: Which growth does the source give for `COc1cc2c(c(OC)c1OC)-c1ccc(OC)c(=O)cc1[C@@H](NC(C)=O)CC2` [Colchicine] here?
A: 0.6712 ± 0.00062

Q: How did the growth turn out when `C=C1CC[C@@]2(O)[C@H]3Cc4ccc(O)c5c4[C@@]2(CCN3CC2CC2)[C@H]1O5` [Nalmefene hydrochloride] was run?
A: 0.4625 ± 0.0046

Q: For `CCn1cc(C(=O)O)c(=O)c2cc3c(cc21)OCO3` [Oxolinic acid], which growth is on record?
A: 0.0605 ± 0.0014

Q: For `CCN(CC)C(C)C(=O)c1ccccc1` (configuration not stated) [Amfepramone hydrochloride], which growth is on record?
A: 0.556 ± 0.038

System: E. coli TESEC Mtb Alr
Test: as above
Conditions: arabinose 100 nM; compound 0.1 mM; raw OD600 reference: median of DMSO wells 0.413, cell-free background 0.052
Method: as §1

Q: `CC(N)C(O)c1ccccc1` (configuration not stated) [Phenylpropanolamine hydrochloride] was tested. Which growth did it give?
A: 0.404 ± 0.016

Q: `CC[C@@]1([C@@H]2O[C@@H]([C@H]3O[C@@](O)(CO)[C@H](C)C[C@@H]3C)C[C@@H]2C)CC[C@H]([C@]2(C)CC[C@]3(C[C@H](O)[C@@H](C)[C@@H]([C@@H](C)[C@@H](OC)[C@H](C)C(=O)O)O3)O2)O1` [Monensin sodium salt] was tested. Which growth did it give?
A: 0.384 ± 0.007

Q: With `CC(C)[N+](C)(CCC(C(N)=O)(c1ccccc1)c1ccccc1)C(C)C` [Isopropamide iodide] as the molecule, how does the growth read?
A: 0.399 ± 0.025

Q: Which growth does the source give for `CN1C[C@H](C(=O)N[C@]2(C)O[C@@]3(O)[C@@H]4CCCN4C(=O)[C@H](Cc4ccccc4)N3C2=O)C[C@@H]2c3cccc4[nH]cc(c34)C[C@H]21` [Dihydroergotamine tartrate] here?
A: 0.282 ± 0.043

Q: How did the growth turn out when `CN1[C@@H]2C[C@@H](OC(=O)[C@H](CO)c3ccccc3)C[C@H]1[C@@H]1O[C@@H]12` [Scopolamine hydrochloride] was run?
A: 0.408 ± 0.016

Q: For `CN1[C@@H]2CC[C@H]1C[C@@H](OC(=O)[C@H](CO)c1ccccc1)C2` [Hyoscyamine (L)], which growth is on record?
A: 0.415 ± 0.02

Q: With `CN(C)C(=O)Oc1ccc[n+](C)c1` [Pyridostigmine iodide] as the molecule, how does the growth read?
A: 0.404 ± 0.017

Q: How did the growth turn out when `CC[N+]1(C)CCCC(OC(=O)C(O)(c2ccccc2)c2ccccc2)C1` (configuration not stated) [Pipenzolate bromide] was run?
A: 0.409 ± 0.023

Q: For `CC(Cc1ccccc1)NCCC(c1ccccc1)c1ccccc1` (configuration not stated) [Prenylamine lactate], which growth is on record?
A: 0.276 ± 0.19

Q: With `C#C[C@]1(O)CC[C@H]2[C@@H]3CCC4=CC(=O)CC[C@]4(C)[C@H]3CC[C@@]21C` [Ethisterone] as the molecule, how does the growth read?
A: 0.408 ± 0.0092

Q: `CCNCC(O)c1cccc(O)c1` (configuration not stated) [Etilefrine hydrochloride] was tested. Which growth did it give?
A: 0.409 ± 0.015

Q: Which growth does the source give for `COc1cccc(C2(O)CCCCC2CN(C)C)c1` (configuration not stated) [Tramadol hydrochloride] here?
A: 0.4058 ± 0.0034

Q: How did the growth turn out when `C=CCN1CC[C@]23c4c5ccc(O)c4O[C@H]2C(=O)CC[C@@]3(O)[C@H]1C5` [Naloxone hydrochloride] was run?
A: 0.419 ± 0.0087

Q: How did the growth turn out when `O=c1[nH]c2ccccc2n1C1CCN(CCCC(c2ccc(F)cc2)c2ccc(F)cc2)CC1` [Pimozide] was run?
A: 0.417 ± 0.0074

Q: `CC[C@@H](CO)NC(=O)[C@@H]1C=C2c3cccc4[nH]cc(c34)C[C@H]2N(C)C1` [Methylergometrine maleate] was tested. Which growth did it give?
A: 0.4 ± 0.0081

Q: `C[C@]12Cc3c[nH]nc3C[C@@H]1CC[C@@H]1[C@@H]2CC[C@@]2(C)[C@H]1CC[C@]2(C)O` [Stanozolol] was tested. Which growth did it give?
A: 0.409 ± 0.0083

Q: `CN1CCC2(C)c3cc(O)ccc3N(C)C12` (single isomer, unassigned; (-)) [(-)-Eseroline fumarate salt] was tested. Which growth did it give?
A: 0.42 ± 0.0066

Q: With `C[C@@H]1O[C@@H](O[C@@H]2C=C3CC[C@@H]4[C@H](CC[C@]5(C)[C@@H](c6ccc(=O)oc6)CC[C@]45O)[C@@]3(C)CC2)[C@H](O)[C@H](O)[C@H]1O` [Proscillaridin A] as the molecule, how does the growth read?
A: 0.405 ± 0.009

Q: `COc1ccc(CN2CCNCC2)c(OC)c1OC` [Trimetazidine dihydrochloride] was tested. Which growth did it give?
A: 0.409 ± 0.014

Q: With `C[N+]1(C)CCOC(O)(c2ccc(-c3ccc(C4(O)C[N+](C)(C)CCO4)cc3)cc2)C1` (configuration not stated) [Hemicholinium bromide] as the molecule, how does the growth read?
A: 0.403 ± 0.0081

Q: `OC(c1ccccc1)(c1ccccc1)C1CCNCC1` [Azacyclonol] was tested. Which growth did it give?
A: 0.412 ± 0.011

Q: How did the growth turn out when `CCN(C(C)=O)c1cccc(-c2ccnc3c(C#N)cnn23)c1` [Zaleplon] was run?
A: 0.411 ± 0.012

Q: Which growth does the source give for `Cc1cc(C(C#N)c2ccc(Cl)cc2)c(Cl)cc1NC(=O)c1cc(I)cc(I)c1O` (configuration not stated) [Closantel] here?
A: 0.137 ± 0.042

Q: `C[C@]12CC[C@H](O)C[C@H]1CC[C@@H]1[C@@H]2C[C@@H](O)[C@]2(C)[C@@H](C3=CC(=O)OC3)CC[C@]12O` [Digoxigenin] was tested. Which growth did it give?
A: 0.408 ± 0.02

Q: For `COc1cc2c(c(OC)c1OC)-c1ccc(OC)c(=O)cc1[C@@H](NC(C)=O)CC2` [Colchicine], which growth is on record?
A: 0.423 ± 0.038

Q: Which growth does the source give for `C=C1C[C@@H]2[C@H](CC[C@]3(C)C(=O)CC[C@@H]23)[C@@]2(C)C=CC(=O)C=C12` [Exemestane] here?
A: 0.379 ± 0.039

Q: Which growth does the source give for `C=C1CC[C@@]2(O)[C@H]3Cc4ccc(O)c5c4[C@@]2(CCN3CC2CC2)[C@H]1O5` [Nalmefene hydrochloride] here?
A: 0.425 ± 0.007

Q: For `C[N+](C)(C)CCCCCCCCCC[N+](C)(C)C` [Decamethonium bromide], which growth is on record?
A: 0.39 ± 0.017

Q: For `CCn1cc(C(=O)O)c(=O)c2cc3c(cc21)OCO3` [Oxolinic acid], which growth is on record?
A: 0.0698 ± 0.0013

Q: Which growth does the source give for `O=P1(N(CCCl)CCCl)NCCCO1` (configuration not stated) [Cyclophosphamide] here?
A: 0.4139 ± 0.003

Q: Which growth does the source give for `CC(CCc1ccccc1)NC(C)C(O)c1ccc(O)cc1` (configuration not stated) [Nylidrin] here?
A: 0.404 ± 0.014

Q: `NCCCNCCSP(=O)(O)O` [Amifostine] was tested. Which growth did it give?
A: 0.402 ± 0.011

Q: How did the growth turn out when `CCC1(c2ccc(N)cc2)CCC(=O)NC1=O` (configuration not stated) [Glutethimide, para-amino] was run?
A: 0.402 ± 0.014

Q: How did the growth turn out when `CCN(CC)C(C)C(=O)c1ccccc1` (configuration not stated) [Amfepramone hydrochloride] was run?
A: 0.411 ± 0.0098

Q: Which growth does the source give for `C=C(C)[C@@H]1[C@H]2OC(=O)[C@@H]1[C@]1(O)C[C@H]3O[C@]34C(=O)O[C@H]2[C@]14C` [Picrotoxinin] here?
A: 0.401 ± 0.011

Q: For `CC1C=CC=CCCC=CC=CC=CC=CC(OC2OC(C)C(O)C(N)C2O)CC2OC(O)(CC(O)C(O)CCC(O)CC(O)CC(O)CC(=O)OC(C)C(C)C1O)CC(O)C2C(=O)O` (configuration not stated) [Nystatine], which growth is on record?
A: 0.431 ± 0.0073

Q: Which growth does the source give for `CC(C)CC(N(C)C)C1(c2ccc(Cl)cc2)CCC1` (configuration not stated) [Sibutramine HCl] here?
A: 0.414 ± 0.0078

Q: How did the growth turn out when `CCC1(CC)C(=O)C=CNC1=O` [Pyrithyldione] was run?
A: 0.389 ± 0.009

Q: For `CCN(C)C(=O)Oc1cccc([C@H](C)N(C)C)c1` [Rivastigmine], which growth is on record?
A: 0.418 ± 0.0056
